Measurements as given in PubChem BioAssay (NCATS).
“And” between values parts separate entries of the source, which are not always exact repeats. Identical values can stand only once. Inconclusive results are not listed. The source made the active and inactive calls. Unless noted, calls come from the whole dose curve; as a rule, active = well fitted curve in the direction sought with a large enough effect; inconclusive = small, poorly fitted or top-dose-only effect, or another doubt; inactive = no such curve, though single readings can be large; an effect the other way counts as inactive or inconclusive.

Tests used:
[1] = Cell Viability - Jurkat (AID 426;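 active = dose-dependent loss of cell ATP signal giving a full or clear fitted curve, ranked by lower potency value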;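 note: potency is the fitted concentration of half-maximal effect; cells exposed to compound for 40 hours at 37 °C before ATP read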); details: qHTS
How it was run: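 qHTS, 1536-well; Jurkat E6-1, 5000 cells/well, complete medium; cpd 40 hr, 37 °C; CellTiter-Glo 20 min RT; luminescence. AC50 by Hill fit.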

[2] = Cell Viability - Hek293 (AID 427;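 active = compounds whose dose-response curve shows a full or clear partial loss of cell viability, called from curve shape rather than a numeric limit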;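 note: potency is the fitted concentration of half-maximal effect; cells exposed to compound for 40 hours at 37 °C before reading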); details: qHTS
How it was run: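 Luminescent ATP read-out (CellTiter-Glo, 20 min RT) after 40 hr compound exposure at 37 °C in complete medium. Signal normalized to DMSO (basal) and 100 uM tamoxifen (100% inhibition); concentration-response fitted with the standard Hill equation to give AC50.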

[3] = Cell Viability - HepG2 (AID 433; calls by dose curve;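 note: potency is the fitted concentration of half-maximal effect; cells exposed to compound for 40 hours; potency for ATP loss meaning cytotoxicity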); details: qHTS
How it was run: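 HepG2 cells, 1500 per well, treated 40 hr at 37 °C in complete medium; viability from intracellular ATP by CellTiter-Glo luminescence. Normalized to DMSO and 100 uM tamoxifen; AC50 from Hill fit of qHTS concentration-response.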

[4] = Cell Viability - HUV-EC-C (AID 542); details: HUV-EC-C endothelial cell viability, qHTS; series mostly up to 92.2 µM;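 note: cells exposed to compound for 40 hours; % is set by controls: 0 for no effect and ±100 for the full control effect; nearly all actives have a fitted effect of over 35% in size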
How it was run: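 qHTS cytotoxicity: HUV-EC-C, 1000 cells/well, 5 hr settle, compound 40 hr 37 °C, CellTiter-Glo, luminescence. AC50 via Hill equation.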

[5] = Cell Viability - H-4-II-E (AID 543); details: H-4-II-E rat hepatoma viability; series mostly up to 92.2 µM;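 note: cells exposed to compound for 40 hours; nearly all actives have a fitted effect of over 35% in size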; note: potency is the fitted concentration of half-maximal effect
How it was run: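 Luminescent ATP signal (CellTiter-Glo) served as the viability read-out, with cytotoxicity seen as a concentration-dependent ATP drop. Cells were treated for 40 hours in complete medium. AC50 values derive from Hill-equation modelling.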

[6] = Cell Viability - SH-SY5Y (AID 544); details: SH-SY5Y neuroblastoma cell viability; series mostly up to 92.2 µM;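 note: cells exposed to compound for 40 hours; nearly all actives have a fitted effect of over 55% in size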; note: potency is the fitted concentration of half-maximal effect
How it was run: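 Luminescent ATP read-out (CellTiter-Glo) measures loss of viable SH-SY5Y neuroblastoma cells after 40 hr compound exposure at 37 °C. AC50 values derive from standard Hill modelling of qHTS concentration-response data.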

[7] = Cellular Toxicity (caspase-3) SHSY5Y (AID 657); details: SH-SY5Y caspase-3 activation, DMSO zero, 10 µM staurosporine = 100%; series mostly up to 91.7 µM
How it was run: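 SH-SY5Y human neuroblastoma cells, 1500/well, exposed to compound for 16 hours at 37 °C in complete medium. Caspase-3/7 activity read by Caspase-Glo luminescence after 1 hr at room temperature, normalized to DMSO and 10 uM staurosporine; AC50 from Hill fit.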

[8] = Cellular Toxicity (caspase-3) SK-N-SH (AID 661); details: SK-N-SH caspase-3 activation, qHTS, DMSO as zero, staurosporine as full; series mostly up to 91.7 µM
How it was run: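 Human neuroblastoma SK-N-SH, 1500 cells/well, 5 hr pre-incubation, then compound 16 hr, 37 °C. Caspase-Glo 3/7 reagent, 1 hr RT, luminescence. Norm. to DMSO/10 uM staurosporine; Hill-fit AC50.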

[9] = Cellular Toxicity (caspase-3) H-4-II-E (AID 663); details: H-4-II-E rat hepatoma; Potency: caspase-3 activation; series mostly up to 92.2 µM; note: potency is the fitted concentration of half-maximal effect;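 for caspase-3 activation: cells exposed to compound for 16 hr before readout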
How it was run: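 Apoptosis induction is scored as increased luminescence from caspase 3/7 substrate cleavage in rat hepatoma H-4-II-E cells exposed to compound for 16 hr. Activity is scaled between DMSO and 100 uM tamoxifen.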

[10] = Cellular Toxicity (caspase-3) N2a (AID 665); details: N2a cells, luminescence, normalized: DMSO 0%, 10 µM staurosporine 100%; series mostly up to 92.2 µM;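 note: compound exposure lasted 16 h at 37 °C before readout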
How it was run: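 N2a cells, 1500/well, 5 h settle at 37 °C; cpd 16 h, 37 °C; Caspase-Glo 3/7, 1 h RT; luminescence. Norm: DMSO = 0, 10 uM staurosporine = 100%. AC50, Hill fit.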

[11] = Cellular Toxicity (caspase-3) NIH 3T3 (AID 666); details: NIH 3T3 caspase-3 activation, apoptosis/toxicity, 0% DMSO, 100% is 100 µM tamoxifen; series mostly up to 92.2 µM;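 note: caspase signal read after 16 h compound exposure; 0% = DMSO basal and 100% = 100 µM tamoxifen stimulation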
How it was run: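 Luminescence from aminoluciferin released by caspase-3/7 cleavage of a peptide substrate served as read-out. Mouse fibroblast NIH 3T3 cells were exposed to compounds over a concentration range for 16 hours, and AC50 values came from standard Hill modelling.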

[12] = MultiTox-Fluor Cytotoxicity Assay - LYMP1-001 - Dead Cells (AID 946); details: LYMP1-001 lymphoblastoid cells, dead-cell protease fluorescence; series mostly up to 92.2 µM;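 note: 0% = DMSO and 100% = tetraoctylammonium bromide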
How it was run: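 AC50 from Hill fit of concentration-response; data normalized to DMSO (basal) and 15 uM tetraoctylammonium bromide (100%). LYMP1-001 lymphoblastoid cells, 2500/well, 16 hr compound at 37 C; dead-cell protease fluorescence, Ex/Em 485/520.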

[13] = Cell Viability - LYMP1-002 - Assay at 16 hr (AID 948); details: LYMP1-002 lymphoblastoid cell viability; series mostly up to 92.2 µM; note: potency is the fitted concentration of half-maximal effect
How it was run: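 LYMP1-002 human lymphoblastoid cells, 2500/well, were treated with compounds for 16 hr at 37 C in complete medium. Viability was read as intracellular ATP by CellTiter-Glo luminescence, and AC50 was derived from a Hill fit to concentration-response data.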

[14] = Cell Viability - LYMP2-010 (AID 981); details: LYMP2-010 lymphoblastoid cell viability, qHTS; series mostly up to 92.2 µM; note: nearly all actives have a fitted effect of over 55% in size; note: potency is the fitted concentration of half-maximal effect
How it was run: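 Luminescent ATP signal (CellTiter-Glo) served as the viability read-out. Cells of the human lymphoblastoid line were treated with compound over a concentration range for 24 hours at 37 C, and AC50 values came from Hill-equation modeling.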

[15] = Cell Viability - LYMP2-012 (AID 982); details: LYMP2-012 lymphoblastoid cell viability qHTS; series mostly up to 92.2 µM;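 note: cellular ATP by luciferase luminescence where a drop means cytotoxicity; cells exposed to compound for one day before reading; nearly all actives have a fitted effect of over 55% in size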; note: potency is the fitted concentration of half-maximal effect
[16] = Cell Viability - LYMP2-018 (AID 985); details: LYMP2-018 lymphoblastoid cells, viability (qHTS); series mostly up to 92.2 µM;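 note: compound exposure lasted 24 hr at 37 °C; nearly all actives have a fitted effect of over 50% in size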; note: potency is the fitted concentration of half-maximal effect
How it was run: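 Luminescent ATP signal (CellTiter-Glo, read after 30 min at room temperature) reports viable cells after 24 hr compound treatment at 37 C. Concentration-response data were fitted to the standard Hill equation for AC50.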

[17] = Cell Viability - LYMP2-024 (AID 988); details: LYMP2-024 lymphoblastoid cell viability; series mostly up to 92.2 µM; note: nearly all actives have a fitted effect of over 60% in size; note: potency is the fitted concentration of half-maximal effect
How it was run: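 Steps: seed 2500 cells/well, 5 hr 37 C; add compound, 24 hr 37 C; add CellTiter-Glo, 30 min room temperature; read luminescence. AC50 derived by Hill modelling of concentration-dependent ATP loss.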

[18] = molecular target: Retinoic acid receptor RXR-alpha (Homo sapiens) (UniProt P19793); assay: qHTS assay for small molecule antagonists of retinoid X receptor alpha signaling (AID 588546; active = well fitted inhibition curve with a large enough effect in the signal ratio, with a control signal flat, not every such curve was filed as active; the % refers to the signal ratio;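 note: cells stimulated with 9-cis-retinoic acid as agonist; % is set by controls: 0 for no effect and ±100 for the full control effect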); details: HEK293T RXRa-UAS-bla, beta-lactamase ratio, antagonist mode
Sequence of Retinoic acid receptor RXR-alpha (Homo sapiens) (P19793 whole entry, looked up): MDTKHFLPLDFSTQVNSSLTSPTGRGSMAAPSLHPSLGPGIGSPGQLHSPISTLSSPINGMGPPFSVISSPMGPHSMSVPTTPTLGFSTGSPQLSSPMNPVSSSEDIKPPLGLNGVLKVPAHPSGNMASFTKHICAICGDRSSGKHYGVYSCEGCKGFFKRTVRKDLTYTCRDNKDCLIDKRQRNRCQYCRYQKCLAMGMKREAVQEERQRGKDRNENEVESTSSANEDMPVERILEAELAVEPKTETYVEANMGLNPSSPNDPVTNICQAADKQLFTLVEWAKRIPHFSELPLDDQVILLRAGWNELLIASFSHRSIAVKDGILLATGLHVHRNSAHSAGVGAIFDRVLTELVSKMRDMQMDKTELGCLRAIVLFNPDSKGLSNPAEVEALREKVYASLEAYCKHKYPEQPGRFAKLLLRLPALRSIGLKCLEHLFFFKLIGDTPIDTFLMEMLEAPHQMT
How it was run: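 Beta-lactamase reporter inhibition, read as CCF4 fluorescence ratio (ex 405, em 460/530 nm) after 2 h at RT. HEK293T UAS-bla cells, 2500/well, were stimulated with 9-cis-RA at 500 or 100 nM final alongside test compound for 18 h at 37 C.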

[19] = qHTS assay for small molecule agonists of the antioxidant response element (ARE) signaling pathway measured by Nrf2-dependant transcriptional activity - cell viability counter screen (AID 720653; active = well fitted curve in the direction sought with a large enough effect in the repeat runs; an effect the other way counts as inactive or inconclusive; note: potency is the fitted concentration of half-maximal effect; for max response: % is set by controls: 0 for no effect and ±100 for the full control effect); details: ARE-bla HepG2 viability, CellTiter-Glo ATP luminescence, 16 h; max response: active compounds read low
How it was run: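 Cytotoxicity counter screen: intracellular ATP quantified by CellTiter-Glo luminescence in the same ARE-bla HepG2 plates, after 16 h compound exposure and a 2 h beta-lactamase substrate step.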

[20] = qHTS assay for cell viability of the p53RE-bla HCT-116 cell line (AID 743292); details: p53RE-bla HCT-116 viability, ATP luminescence, 16 h; series mostly up to 95 µM; note: % is set by controls: 0 for no effect and ±100 for the full control effect; nearly all actives have a fitted effect of over 55% in size
How it was run: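 HCT-116 p53RE-bla cells seeded 4,000/well; 5 h at 37 C; compound (DMSO) added; 16 h at 37 C; CellTiter-Glo added, 30 min RT; luminescence read.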

Cc1c(N=C=O)cccc1N=C=O
inactive: Potency [1] > 92 µM | Potency [2] > 92 µM | Potency [3] > 92 µM | outcome [4] | Potency [5] | Potency [6] | outcome [7] | outcome [8] | Potency [9] | outcome [10] | outcome [11] | Potency [12] | Potency [13] | Potency [14] | Potency [15] | Potency [16] | Potency [17] | max response [18] 6.11% and -21.4% | max response [19] 0.551% and 0.668% | Potency [20]

CCCCCCCCO
inactive: Potency [1] > 92 µM | Potency [2] > 92 µM | Potency [3] > 92 µM | outcome [4] | Potency [5] | Potency [6] | outcome [7] | outcome [8] | Potency [9] | outcome [10] | outcome [11] | Potency [12] | Potency [13] | Potency [14] | Potency [15] | Potency [16] | Potency [17] | max response [18] 1.87% and 1.57% and -7.12% | max response [19] -1.13% and 11.2% and -1.97% | Potency [20]

CCO[Si](CCCN)(OCC)OCC
inactive: Potency [1] > 92 µM | Potency [2] > 92 µM | Potency [3] > 92 µM | outcome [4] | Potency [5] | Potency [6] | outcome [7] | outcome [8] | Potency [9] | outcome [10] | outcome [11] | Potency [12] | Potency [13] | Potency [14] | Potency [15] | Potency [16] | Potency [17] | max response [18] 16.1% and 0.599% | max response [19] -1.9% and -14% | Potency [20]

CC1(C)CC(N=C=O)CC(C)(CN=C=O)C1 (stereo not drawn)
inactive: Potency [1] > 92 µM | Potency [2] > 92 µM | Potency [3] > 92 µM | outcome [4] | Potency [5] | Potency [6] | outcome [7] | outcome [8] | Potency [9] | outcome [10] | outcome [11] | Potency [12] | Potency [13] | Potency [14] | Potency [15] | Potency [16] | Potency [17] | max response [18] 12.5% and -8% | max response [19] 6.59% and -15.1% | Potency [20]

CCC(C)c1ccccc1O (stereo not drawn)
inactive: Potency [1] > 92 µM | Potency [2] > 92 µM | Potency [3] > 92 µM | outcome [4] | Potency [5] | Potency [6] | outcome [7] | outcome [8] | Potency [9] | outcome [10] | outcome [11] | Potency [12] | Potency [13] | Potency [14] | Potency [15] | Potency [16] | Potency [17] | max response [18] 0.496% and -0.838% and 1.78% | max response [19] 15.2% and -6.24% and -8.74% | Potency [20]

Nc1ccc(S(=O)(=O)O)cc1
inactive: Potency [1] > 92 µM | Potency [2] > 92 µM | Potency [3] > 92 µM | outcome [4] | Potency [5] | Potency [6] | outcome [7] | outcome [8] | Potency [9] | outcome [10] | outcome [11] | Potency [12] | Potency [13] | Potency [14] | Potency [15] | Potency [16] | Potency [17] | max response [18] -17.1% | max response [19] 0.96% and 3.16% | Potency [20]

Cc1ccc([N+](=O)[O-])cc1N
inactive: Potency [1] > 92 µM | Potency [2] > 92 µM | Potency [3] > 92 µM | outcome [4] | Potency [5] | Potency [6] | outcome [7] | outcome [8] | Potency [9] | outcome [10] | outcome [11] | Potency [12] | Potency [13] | Potency [14] | Potency [15] | Potency [16] | Potency [17] | max response [18] -2.87% and -11.4% | max response [19] -2.84% and 7.73% | Potency [20]

Nc1ccc(Cl)cc1Cl
inactive: Potency [1] > 92 µM | Potency [2] > 92 µM | Potency [3] > 92 µM | outcome [4] | Potency [5] | Potency [6] | outcome [7] | outcome [8] | Potency [9] | outcome [10] | outcome [11] | Potency [12] | Potency [13] | Potency [14] | Potency [15] | Potency [16] | Potency [17] | max response [18] -0.389% and -0.876% | max response [19] -3.23% and 2.15% | Potency [20]

NC1=NC(S)C2N=CN=C2N1 (stereo not drawn)
inactive: outcome [4] | outcome [7] | outcome [8] | outcome [10] | outcome [11] | max response [18] 2.23%
active: Potency [1] 0.0486 µM | Potency [2] 1.39 µM | Potency [3] 1.89 µM | Potency [5] 398 nM | Potency [6] 12.6 µM | Potency [9] 2.51 µM | Potency [13] 12.6 µM | Potency [14] 12.6 µM | Potency [15] 7.94 µM | Potency [16] 7.94 µM | Potency [17] 12.6 µM | Potency [19] 5.01 µM

CCCCC(CC)CN (stereo not drawn)
inactive: Potency [1] > 92 µM | Potency [2] > 92 µM | Potency [3] > 92 µM | outcome [4] | Potency [5] | Potency [6] | outcome [7] | outcome [8] | Potency [9] | outcome [10] | outcome [11] | Potency [12] | Potency [13] | Potency [14] | Potency [15] | Potency [16] | Potency [17] | max response [18] 27.8% and 7.94% | max response [19] -5.16% and -12.4% | Potency [20]

COC(=O)CCCCC(=O)OC
inactive: Potency [1] > 92 µM | Potency [2] > 92 µM | Potency [3] > 92 µM | outcome [4] | Potency [5] | Potency [6] | outcome [7] | outcome [8] | Potency [9] | outcome [10] | outcome [11] | Potency [12] | Potency [13] | Potency [14] | Potency [15] | Potency [16] | Potency [17] | max response [18] -2.55% and -9.27% and -5.71% | max response [19] -2.58% and 2.67% and 6.18% | Potency [20]
